Test [1] is described as follows: Nuclear factor erythroid 2-related factor 2/antioxidant responsive element (Nrf2/ARE) small molecule agonists: qHTS cell viability counter screen in human keratinocytes (AID 1919968; active means well fitted curve in the direction sought with a large enough effect in the repeat runs; an effect the other way counts as inactive or inconclusive; further: nearly all actives have a fitted effect of over 55% in size). Summed up:
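CellTiter-Fluor fluorescence, read 1 h after reagent, gave viability in the same wells as the ARE-luciferase assay. KeratinoSens cells (1,500/well) had 23 h compound exposure at 37 C/5% CO2 following 5 h plating.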

A short description of test [2]: Nuclear factor erythroid 2-related factor 2/antioxidant responsive element (Nrf2/ARE) small molecule agonists: luciferase reporter gene qHTS assay in human keratinocytes (AID 1919969). Further: nearly all actives have a fitted effect of over 35% in size. Further: potency means the concentration at half of the fitted maximal effect.
For test [3], the target named is KiSS-1 receptor (Homo sapiens) (UniProt Q969F8). Briefly: Human kisspeptin (KISS1R) small molecule agonists, calcium flux assay in KISS1R-HEK293 cells (AID 1920064; active means well fitted curve in the direction sought with a large enough effect in the repeat runs; an effect the other way counts as inactive or inconclusive). Summed up:
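Agonist mode: intracellular calcium rise tracked at 1 s intervals over 3 min (480/540 nm) immediately after compound addition to dye-loaded KISS1R-HEK293 stable cells. Each compound tested at 15 concentrations in triplicate.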
On the technique in general: Calcium assays in cells follow changes in intracellular calcium, usually with a dye or a luminescent sensor.

A short description of test [4]: G protein-coupled receptor (GPCR) small molecule agonists, calcium flux assay: HEK293 wild type cell line counter screen (AID 1920065). In a few lines: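 Calcium flux counter screen: compound added in agonist mode at 15 concentrations in triplicate to dye-loaded parental HEK293 cells. Fluorescence (480/540) read kinetically for 3 min; ATP served as positive control.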

The nature of test [5]: p53 small molecule agonists, cell-based qHTS assay with human liver microsomes (AID 1963577).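 Further: p53 response element beta-lactamase reporter cells with liver microsomes plus NADPH.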 Summed up: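 With metabolic activation: human liver microsomes (0.5 mg/mL final) plus NADPH (0.5 mg/mL final) added alongside compounds to p53RE-bla cells; 16 h 37 C exposure; beta-lactamase read by LiveBLAzer fluorescence.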
In general terms: Quantitative high-throughput screening tests each substance at several concentrations.

Test [6] can be described thus: p53 small molecule agonists, cell-based qHTS assay with rat liver microsomes (AID 1963578). Summed up:
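Metabolic activation by rat liver microsomes and NADPH, each 0.5 mg/mL final, added right after compounds to p53RE-bla reporter cells (4,000/well, plated 5 h earlier). 16 h at 37 C, then LiveBLAzer substrate for 2 h at room temperature in the dark; fluorescence read-out.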

The nature of test [7]: p53 small molecule agonists, cell-based qHTS assay with human liver microsomes: qHTS cell viability counter screen (AID 1963579). Further: nearly all actives have a fitted effect of over 45% in size. Summed up: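 Metabolic activation used human liver microsomes and NADPH, both 0.5 mg/mL final, over 16 hours at 37 C on p53RE-bla cells (4,000/well). Cytotoxicity measured by CellTiter-Glo luminescence, 30 min at room temperature.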
Test [8] can be described thus: p53 small molecule agonists, cell-based qHTS assay with rat liver microsomes: qHTS cell viability counter screen (AID 1963580). Further: nearly all actives have a fitted effect of over 45% in size. In a few lines: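 Cytotoxicity counter screen: intracellular ATP read by CellTiter-Glo luminescence in the p53 reporter wells. HCT-116 p53RE-bla cells were treated for 16 h at 37 C alongside rat liver microsomes and NADPH, each 0.5 mg/mL final.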

Test [9] is described as follows: p53 small molecule agonists, cell-based qHTS assay (AID 1963582; active means well fitted activation curve with a large enough effect in the signal ratio in the repeat runs, not every such curve was filed as active; the % refers to the signal ratio). Summed up:
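Read-out is beta-lactamase FRET fluorescence after 2 h at room temperature with LiveBLAzer B/G substrate. p53 response element-bla cells were treated 16 h at 37 C with compounds in DMSO, added 5 h after seeding.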

Test [10] has as its target 5-hydroxytryptamine receptor 2A (Homo sapiens) (UniProt P28223). Briefly: 5-hydroxytryptamine receptor 2A (HTR2A) small molecule antagonists, cell-based qHTS assay (AID 1963586). Further: nearly all actives have a fitted effect of over 45% in size. Further: potency means the concentration at half of the fitted maximal effect. In a few lines:
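CHO cells stably expressing human HTR2A were plated for 18 h at 37 C, then loaded with calcium dye for 1 h. Compounds were preincubated 5 min at room temperature before DOI (4 nM solution) was added. Kinetic fluorescence was read for 3 min.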

Test [11] shares this target. As to the kind of experiment: 5-hydroxytryptamine receptor 2A (HTR2A) small molecule agonists, cell-based qHTS assay (AID 1963587). Further: nearly all actives have a fitted effect of over 30% in size. Summed up:
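Kinetic calcium-flux fluorescence (2 min, 1 sec intervals) after compound addition in agonist mode. HTR2A-CHO cells were cultured 18 h, then dye-loaded 1 h at 37 C.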

The target in test [12] is Muscarinic acetylcholine receptor M1 (Homo sapiens) (UniProt P11229). As to the kind of experiment: Cholinergic receptor muscarinic 1 (CHRM1) small molecule antagonists, cell-based qHTS assay (AID 1963588). Further: nearly all actives have a fitted effect of over 40% in size. Summed up: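 Compounds were tested at 15 concentrations in three independent runs. Dye-loaded CHRM1-CHO cells were exposed 5 min at room temperature before stimulation by acetylcholine added at 50nM. Intracellular calcium was read kinetically on FDSS for 3 min.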
Muscarinic acetylcholine receptor M1 (Homo sapiens), sequence (P11229 whole entry, looked up): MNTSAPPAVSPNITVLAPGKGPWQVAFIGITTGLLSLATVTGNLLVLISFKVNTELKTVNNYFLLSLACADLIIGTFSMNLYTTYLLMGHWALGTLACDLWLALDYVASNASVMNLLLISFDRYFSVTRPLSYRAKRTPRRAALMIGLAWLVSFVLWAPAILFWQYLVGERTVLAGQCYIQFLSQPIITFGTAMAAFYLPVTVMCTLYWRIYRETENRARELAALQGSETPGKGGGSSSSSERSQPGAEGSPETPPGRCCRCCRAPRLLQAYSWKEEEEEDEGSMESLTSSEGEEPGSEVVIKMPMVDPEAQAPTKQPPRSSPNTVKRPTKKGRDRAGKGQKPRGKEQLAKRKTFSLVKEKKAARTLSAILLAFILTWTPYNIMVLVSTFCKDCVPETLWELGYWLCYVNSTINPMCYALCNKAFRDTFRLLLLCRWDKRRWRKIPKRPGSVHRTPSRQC

For test [13] the target is unchanged. Briefly: Cholinergic receptor muscarinic 1 (CHRM1) small molecule agonists, cell-based qHTS assay (AID 1963589). Further: nearly all actives have a fitted effect of over 35% in size. In a few lines:
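Agonist-mode calcium-flux screen: compounds at 15 concentrations, three independent runs, were pin-transferred onto dye-loaded human CHRM1-CHO cells. Fluorescence was then recorded kinetically every second over minutes.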

Test [14] is described as follows: cAMP Responsive Elements (CRE) small molecule agonists, cell-based qHTS assay (AID 1963590). Summed up:
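Agonist mode: compound added to CRE-bla HEK 293T cells (2,000/well, 18 h after plating) for 3 h at 37 C/5% CO2. Reporter activity detected via FRET beta-lactamase substrate, 2 h room-temperature loading.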

Test [15] is described as follows: cAMP Responsive Elements (CRE) small molecule antagonists, cell-based qHTS assay (AID 1963591; active means well fitted inhibition curve with a large enough effect in the signal ratio in the repeat runs, not every such curve was filed as active; the % refers to the signal ratio). Summed up:
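Antagonist mode: compounds are added alongside the adenylyl cyclase activator NKH477 (0.25 uM final) to CRE-bla HEK293T cells for 3 h. LiveBLAzer FRET substrate, 2 h at room temperature, reports bla expression.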

Test [16] deals with Beta-2 adrenergic receptor (Homo sapiens) (UniProt P07550). Briefly: Adrenergic beta2 receptor (ADRB2) small molecule antagonists, cell-based qHTS assay (AID 1963592). Further: series mostly up to about 92 µM; nearly all actives have a fitted effect of over 50% in size. In a few lines:
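Assay format: CHO-ADRB2 cells, 18-20hr seeding at 37C/5% CO2, then compound plus 1nM isoproterenol agonist mix for 0.5hr RT. Homogeneous time-resolved fluorescence cAMP detection after 1hr, expressed as 665/615 nm ratio.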

For test [17], the target named is D(2) dopamine receptor (Homo sapiens) (UniProt P14416). As to the kind of experiment: Dopamine D2 receptor (DRD2) small molecule agonists, cell-based qHTS assay (AID 1963594). Further: nearly all actives have a fitted effect of over 35% in size. In a few lines:
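cAMP accumulation in DRD2-HEK293 cells measured by HTRF after 1 h detection; compounds added 10 min before NKH477 (200nM […]) forskolin-analogue stimulation, 30 min at room temperature, with Ro20-1724 present at 0.1 mM final.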

For test [18] the target is unchanged. Briefly: Dopamine D2 receptor (DRD2) small molecule antagonists, cell-based qHTS assay (AID 1963595; active means well fitted inhibition curve with a large enough effect in the signal ratio in the repeat runs, with a control signal flat; the % refers to the signal ratio). In a few lines: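 Cells were plated and grown for 24 h at 37 °C. Ro20-1724 (0.1 mM final) went in first, then compound for 10 min. NKH477 (200 nM) with quinpirole (12 nM) followed for 30 min at RT, then HTRF detection reagents for 1 h.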
Test [19] concerns the target Beta-2 adrenergic receptor (Homo sapiens) (UniProt P07550). As to the kind of experiment: Adrenergic beta2 receptor (ADRB2) small molecule agonists, cell-based qHTS assay (AID 1963593).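 Further: CHO cells stably overexpressing human ADRB2.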 In a few lines: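 CHO cells stably over-expressing ADRB2 were plated overnight at 37C, then dosed with compounds plus a stimulation mix containing 100uM IBMX and 25uM Ro-20-1724 for 0.5hr at room temperature. cAMP was measured by HTRF competition, 1hr.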

Test [20] in a line: p53 small molecule agonists, cell-based qHTS assay: qHTS cell viability counter screen (AID 1963581). Further: nearly all actives have a fitted effect of over 45% in size. Summed up: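 Counter screen read by CellTiter-Glo luminescence (ATP content, 30 min at room temperature), run in the same wells as the beta-lactamase reporter read. HCT-116 p53RE-bla cells saw compounds for 16 h at 37 C.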

Molecules are shown by their SMILES. Results filed as inconclusive are left out. Calls of active or inactive are those of the source. Unless noted, the call rests on the fitted dose curve.

Beta-2 adrenergic receptor (Homo sapiens), sequence (P07550 whole entry, looked up): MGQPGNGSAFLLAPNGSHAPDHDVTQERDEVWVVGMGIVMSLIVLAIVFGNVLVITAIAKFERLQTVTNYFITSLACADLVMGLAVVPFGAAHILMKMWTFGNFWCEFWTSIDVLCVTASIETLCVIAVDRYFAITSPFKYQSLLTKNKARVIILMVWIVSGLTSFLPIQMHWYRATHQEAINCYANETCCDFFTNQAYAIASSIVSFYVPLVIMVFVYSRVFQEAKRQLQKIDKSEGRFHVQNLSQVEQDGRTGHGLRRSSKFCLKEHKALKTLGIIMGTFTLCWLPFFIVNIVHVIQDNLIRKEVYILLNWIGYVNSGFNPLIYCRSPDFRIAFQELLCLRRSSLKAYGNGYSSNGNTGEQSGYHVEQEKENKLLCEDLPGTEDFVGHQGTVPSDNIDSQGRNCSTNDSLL
D(2) dopamine receptor (Homo sapiens), sequence (P14416 whole entry, looked up): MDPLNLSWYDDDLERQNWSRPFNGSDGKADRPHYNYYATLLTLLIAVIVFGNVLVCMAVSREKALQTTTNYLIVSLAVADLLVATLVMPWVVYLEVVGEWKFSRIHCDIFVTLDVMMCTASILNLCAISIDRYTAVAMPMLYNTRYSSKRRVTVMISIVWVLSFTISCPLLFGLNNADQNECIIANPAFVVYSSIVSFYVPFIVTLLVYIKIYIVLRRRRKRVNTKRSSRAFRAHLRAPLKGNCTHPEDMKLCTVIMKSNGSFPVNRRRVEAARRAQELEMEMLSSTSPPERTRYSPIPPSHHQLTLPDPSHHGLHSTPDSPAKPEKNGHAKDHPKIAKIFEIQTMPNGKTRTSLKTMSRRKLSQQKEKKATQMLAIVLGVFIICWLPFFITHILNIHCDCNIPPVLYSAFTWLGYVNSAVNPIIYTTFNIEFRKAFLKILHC
KiSS-1 receptor (Homo sapiens), sequence (Q969F8 whole entry, looked up): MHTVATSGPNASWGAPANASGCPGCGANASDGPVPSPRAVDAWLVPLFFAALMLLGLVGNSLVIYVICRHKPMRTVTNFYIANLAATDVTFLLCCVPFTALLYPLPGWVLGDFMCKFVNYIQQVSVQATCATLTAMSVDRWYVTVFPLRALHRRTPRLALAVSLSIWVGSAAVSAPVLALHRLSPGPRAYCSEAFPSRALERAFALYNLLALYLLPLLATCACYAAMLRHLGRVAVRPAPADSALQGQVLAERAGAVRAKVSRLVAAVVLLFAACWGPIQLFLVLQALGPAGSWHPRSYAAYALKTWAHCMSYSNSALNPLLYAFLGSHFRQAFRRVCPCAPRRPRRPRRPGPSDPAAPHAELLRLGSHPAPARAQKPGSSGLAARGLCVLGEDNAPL
5-hydroxytryptamine receptor 2A (Homo sapiens), sequence (P28223 whole entry, looked up): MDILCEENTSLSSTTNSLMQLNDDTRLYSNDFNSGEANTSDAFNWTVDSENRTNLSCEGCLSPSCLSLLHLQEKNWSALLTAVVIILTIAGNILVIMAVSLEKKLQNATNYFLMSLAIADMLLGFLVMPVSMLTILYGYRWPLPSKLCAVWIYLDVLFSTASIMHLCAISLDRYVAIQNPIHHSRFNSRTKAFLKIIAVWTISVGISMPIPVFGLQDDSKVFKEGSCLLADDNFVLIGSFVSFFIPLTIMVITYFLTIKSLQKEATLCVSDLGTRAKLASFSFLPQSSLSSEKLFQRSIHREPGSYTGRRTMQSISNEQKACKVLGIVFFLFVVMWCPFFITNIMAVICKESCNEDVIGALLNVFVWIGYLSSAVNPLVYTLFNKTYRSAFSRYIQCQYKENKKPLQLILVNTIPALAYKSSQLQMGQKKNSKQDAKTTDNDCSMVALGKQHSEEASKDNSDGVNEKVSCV

`CC(C)CC(=O)O`: the Potency result in [1], in test [2], in test [3], in [4], in test [5] and in test [6] was “inactive” throughout. For the same molecule, the Potency entry in [7], in test [8], in test [9], in test [10], in [11] and in [12] was “inactive” each time. Besides, the Potency entry in test [13], in test [14], in [15], in test [16], in test [17] and in test [18] was “inactive” in each case.
For `COc1cc(CCC(C)=O)ccc1O`, the Potency result in [1], in [2], in test [3], in test [4], in test [5] and in test [6] was “inactive” each time. Besides, the Potency entry in test [7], in [8], in test [9], in test [12], in test [13] and in test [14] was “inactive” in each case. The Potency result in test [15], in test [16], in test [19], in [17] and in [18] was “inactive” each time. The Potency in [10] was 3.75 µM (active).
With `CC[C@H](C)[C@@H](C(=O)O)n1sc2ccccc2c1=O`, the Potency entry in [1], in test [3], in test [4], in test [5], in [7] and in [8] was “inactive” throughout. The Potency result in [20], in test [9], in test [10], in test [11], in [12] and in [13] was “inactive” throughout. The Potency entry in [14], in test [15], in [16] and in test [17] was “inactive” throughout. Moreover, the Potency in [2] was 54.5 µM (active).
Turning to `CNC(=O)c1c(I)c(NC(C)=O)c(I)c(C(=O)O)c1I`, the Potency result in [1], in [2], in test [3], in [4], in [5] and in test [6] was “inactive” throughout. In addition, the Potency entry in test [8], in test [20], in [9], in test [10], in [11] and in [12] was “inactive” in each case. Moreover, the Potency result in [13], in test [14], in test [15], in test [16], in [19] and in test [17] was “inactive” in each case. In addition, the Potency result in [18] was “inactive”.
In the case of `CC(C)CNCC(C)C`, the Potency result in [1], in test [2], in test [3], in test [4], in test [6] and in test [7] was “inactive” in each case. The Potency result in test [8], in test [20], in test [9], in [10], in test [11] and in [12] was “inactive” throughout. Moreover, the Potency result in [13], in [14], in [15], in [16], in test [17] and in test [18] was “inactive” in each case.
Regarding `SCCSCCS`, the Potency entry in test [1], in test [2], in test [3], in [4], in test [5] and in test [6] was “inactive” each time. Moreover, the Potency result in test [7], in test [8], in test [9], in test [10], in [11] and in test [12] was “inactive” in each case. For the same molecule, the Potency result in [13], in test [14], in [15], in test [16], in test [19] and in test [17] was “inactive” in each case. In [18], the Potency result was “inactive”.
Take `Cc1ccc(S(=O)(=O)NC(=O)NC2CCCC2)cc1`: the Potency entry in test [1], in test [2], in test [3], in [4], in test [6] and in [7] was “inactive” throughout. In addition, the Potency result in test [8], in [20], in test [9], in test [10], in test [11] and in test [12] was “inactive” in each case. Further, the Potency result in test [13], in test [16], in test [19], in test [17] and in test [18] was “inactive” in each case.

The values are drawn from PubChem BioAssay (Tox21).
